Source: PubChem BioAssay (EPA / NIEHS)
Inconclusive results are not listed. Active and inactive are the calls of the source. Rule for the calls, unless noted: active = hit-call score of the fitted dose curve at least 0.9, where 1 is the maximum; inactive = score below 0.9.

How the values were obtained:
[1] = target: CCAAT/enhancer-binding protein beta (Homo sapiens) (UniProt P17676); assay: ATG_C_EBP_CIS: Attagene CIS-FACTORIAL HepG2 Assay for human CCAAT/Enhancer Binding Protein (C/EBP) beta (AID 2282927); conditions: HepG2 Attagene cis-factorial transcription factor reporter; actives raise or lower the signal
Outline: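 Endogenous C/EBPb-driven reporter transcripts measured in transfected human HepG2 cells at 24 h via RT-PCR and capillary electrophoresis of labelled fragments. Activity fitted in both directions relative to DMSO baseline.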

[2] = ATG_CMV_CIS: Attagene CIS-FACTORIAL HepG2 Assay for human CMV (Internal Marker) (AID 2282928); conditions: HepG2 CMV promoter reporter, transcription factor profiling; actives raise or lower the signal;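 note: endpoint acts as a background internal control marker rather than a target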
Outline: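 24 h chemical treatment, HepG2 with transient multi-reporter transfection; RNA → oligo(dT) RT → PCR → 6-FAM extension → HpaI digest → CE fluorescence. Bidirectional fit, DMSO negative control.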

[3] = target: Aryl hydrocarbon receptor (Homo sapiens) (UniProt P35869); assay: ATG_Ahr_CIS: Attagene CIS-FACTORIAL HepG2 Assay for human Aryl Hydrocarbon Receptor (Ahr) (AID 2282930); conditions: HepG2 AhR cis-factorial reporter transcription; actives raise or lower the signal
Outline: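 Reporter mRNA levels, quantified by RT-PCR and fluorescent capillary electrophoresis, reflect endogenous AhR transcriptional activity in HepG2 cells carrying transfected cis-promoter reporter constructs. Readout at 24 h post-dose; gain or loss fitted against DMSO baseline.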

[4] = ATG_AP_1_CIS: Attagene CIS-FACTORIAL HepG2 Assay for human Activator Protein 1 (AP-1) (AID 2282931); conditions: HepG2 Attagene cis-factorial AP-1 reporter mRNA; actives raise or lower the signal
Outline: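 We transfected HepG2 cells transiently with a set of cis-regulated reporter transcription units, dosed them for 24 h, and quantified reporter mRNA via RT-PCR and capillary electrophoresis, scoring gain or loss of signal relative to DMSO.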

[5] = ATG_EGR_CIS: Attagene CIS-FACTORIAL HepG2 Assay for human Early Growth Response 1 (EGR1) (AID 2282938); conditions: HepG2 Attagene CIS-FACTORIAL EGR reporter mRNA; actives raise or lower the signal
Outline: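 Multiplexed cis-reporter system in human hepatoma HepG2 cells, transiently transfected. Cells are dosed for 24 h; reporter transcripts are amplified, fluorescently tagged and sized by capillary electrophoresis, with DMSO as negative control.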

[6] = ATG_GLI_CIS: Attagene CIS-FACTORIAL HepG2 Assay for human Zinc Finger Protein GLI1 (AID 2282945); conditions: HepG2, Attagene cis-factorial reporter mRNA, GLI element; actives raise or lower the signal
Outline: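 Bidirectional curve fits relative to DMSO, using reporter mRNA levels from RT-PCR plus capillary electrophoresis. Cells were HepG2 transiently carrying cis-regulated reporter constructs, harvested 24 h after dosing.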

[7] = ATG_ISRE_CIS: Attagene CIS-FACTORIAL HepG2 Assay for human Interferon Regulatory Factor 1 (IRF1) binding to an Interferon-Stimulated Response Element (ISRE) (AID 2282948); conditions: HepG2 ISRE cis-reporter (Attagene), mRNA transcription readout; actives raise or lower the signal
Outline: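 Multiplexed mRNA reporter readout in human liver HepG2 cells: cis-element-driven reporters transfected, compound added for 24 h, transcripts amplified, fluorescently labelled and sized by capillary electrophoresis; curve fitting bidirectional against DMSO.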

[8] = target: Hypoxia-inducible factor 1-alpha (Homo sapiens) (UniProt Q16665); assay: ATG_HIF1a_CIS: Attagene CIS-FACTORIAL HepG2 Assay for human Hypoxia Inducible Factor 1 (HIF1A) (AID 2282951); conditions: HepG2 Attagene cis-factorial HIF1a reporter transcription; actives raise or lower the signal
Outline: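 Cis-element reporter constructs were transiently transfected into HepG2 cells, which were treated for 24 h; reporter RNA was reverse-transcribed, amplified, labelled and resolved by capillary electrophoresis.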

[9] = target: Heat shock factor protein 1 (Homo sapiens) (UniProt Q00613); assay: ATG_HSE_CIS: Attagene CIS-FACTORIAL HepG2 Assay for human Heat Shock Transcription Factor 1 (HSE) (AID 2282953); conditions: HepG2 HSE cis-reporter, Attagene RNA transcription; actives raise or lower the signal
Outline: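 Endogenous transcription factor activity captured via cis-promoter reporter units transfected into HepG2; treatment lasted 24 h. Fluorescence intensity of reporter fragments analysed with bidirectional curve fitting, DMSO baseline.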

[10] = ATG_TAL_CIS: Attagene CIS-FACTORIAL HepG2 Assay for human TAL Basal Promoter (AID 2282966); conditions: HepG2 Attagene cis-factorial TAL promoter reporter; actives raise or lower the signal;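 note: background control endpoint measuring basal TAL promoter reporter mRNA not a specific factor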
Outline: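 Human hepatoma HepG2 cells, transfected with promoter-regulated reporter units, were treated 24 h. Reporter transcript levels, measured through RT-PCR and capillary electrophoresis, were fitted for gain or loss relative to DMSO.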

[11] = target: X-box-binding protein 1 (Homo sapiens) (UniProt P17861); assay: ATG_Xbp1_CIS: Attagene CIS-FACTORIAL HepG2 Assay for human X-box Binding Protein 1 (XBP1) (AID 2282972); conditions: HepG2 XBP1 cis-element reporter, Attagene multiplex; actives raise or lower the signal
Outline: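 Multiplexed cis-reporter readout in transfected HepG2 liver cells. Exposure lasted 24 hours. Activity in either direction was fitted against DMSO as negative control and baseline.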

[12] = target: Transcriptional activator Myb (Homo sapiens) (UniProt P10242); assay: ATG_Myb_CIS: Attagene CIS-FACTORIAL HepG2 Assay for human Myeloblastosis (Myb) Proto-Oncogene Transcription Factor (AID 2282986); conditions: HepG2 Attagene CIS-FACTORIAL Myb reporter transcription; actives raise or lower the signal
Outline: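 Using HepG2 liver cells bearing transiently transfected cis-promoter reporter constructs, the assay measures induction or loss of reporter mRNA after 24 hours of dosing. Detection used fluorescently labeled RT-PCR products separated by capillary electrophoresis.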

[13] = target: Nuclear respiratory factor 1 (Homo sapiens) (UniProt Q16656); assay: ATG_NRF1_CIS: Attagene CIS-FACTORIAL HepG2 Assay for human Nuclear Respiratory Factor 1 (NRF1) Orphan Gene (AID 2282987); conditions: HepG2 NRF1 cis-element reporter, Attagene multiplex; actives raise or lower the signal
Outline: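 Reporter mRNA induction or loss in HepG2 cells after 24 h dosing; cis-regulated reporter constructs report endogenous transcription-factor activity. Quantified by RT-PCR/capillary electrophoresis fluorescence, DMSO-referenced.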

[14] = ATG_NFI_CIS: Attagene CIS-FACTORIAL HepG2 Assay for human Nuclear Factor I (NFI) (AID 2282989); conditions: HepG2 cis-regulatory reporter, NFI response element transcription; actives raise or lower the signal
Outline: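 Cells: human liver HepG2, transiently transfected with promoter-regulated reporter transcription units. Exposure 24 h. Detection: fluorescent RT-PCR products separated by capillary electrophoresis, normalised to DMSO negative control.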

[15] = ATG_NRF2_ARE_CIS: Attagene CIS-FACTORIAL HepG2 Assay for human Nuclear Factor Erythroid 2 Related Factor 2 (NFR2) response to Antioxidant Response Elements (ARE) (AID 2282992); conditions: HepG2 Attagene ARE/NRF2 reporter, transcription factor activity; actives raise or lower the signal;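 for AC50: reporter mRNA level measured by RT-PCR and capillary electrophoresis fluorescence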
Outline: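 Endogenous transcription factor activity in human liver HepG2 cells is tracked via a cis-element-driven reporter within a multiplexed set. mRNA induction is read by RT-PCR and capillary electrophoresis after 24 h, with DMSO as baseline.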

[16] = ATG_Oct_MLP_CIS: Attagene CIS-FACTORIAL HepG2 Assay for human Octamer-Binding Transcription Factor (Oct) (AID 2282993); conditions: HepG2 Attagene cis-factorial Oct reporter, mRNA; actives raise or lower the signal
Outline: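 HepG2, transient MRTU transfection, cis promoter elements; 24 h dosing; RT-PCR/CE fluorescence read-out of reporter mRNA; fit both directions vs DMSO.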

[17] = target: Cellular tumor antigen p53 (Homo sapiens) (UniProt P04637); assay: ATG_p53_CIS: Attagene CIS-FACTORIAL HepG2 Assay for human p53 Transcription Factor (AID 2282994); conditions: HepG2 p53 cis-element reporter, Attagene mRNA; actives raise or lower the signal
Outline: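 Steps: transfect HepG2 with multiplexed cis reporter constructs; dose chemicals 24 h; extract RNA, reverse-transcribe, PCR-amplify reporter sequences; FAM-label, HpaI-digest, resolve fragments by CE. Activity fitted both directions relative to DMSO.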

[18] = ATG_XTT_Cytotoxicity: Cytotoxicity Assessment in the Attagene TRANS-FACTORIAL HepG2 Assay (AID 2283584; active = hit-call score of the fitted dose curve at least 0.9, where 1 is the maximum;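 for AC50: XTT signal for cell number as viability in transfected HepG2 cells; cells exposed to compound for 24 h before reading; active means loss of viability signal versus DMSO baseline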)
Outline: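 24 h chemical exposure of reporter-transfected HepG2; XTT signal loss vs DMSO indicates cytotoxicity.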

[19] = ATG_M_06_CIS: Attagene CIS-FACTORIAL HepG2 Assay for M06 Transcription Factor (Internal Marker) (AID 2282950); conditions: HepG2 Attagene CIS-FACTORIAL M06 internal marker reporter; actives raise or lower the signal
Outline: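 HepG2 liver cells, 24 h exposure. Reporter transcripts from transfected cis-element constructs quantified by RT-PCR/capillary electrophoresis fluorescence. Bidirectional curve fit against DMSO.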

[20] = ATG_VDRE_CIS: Attagene CIS-FACTORIAL HepG2 Assay for human Vitamin D Receptor Element (VDRE) (AID 2282968); conditions: HepG2 VDRE cis-reporter transcription, actives raise or lower the signal
Outline: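 Readout is VDRE-driven reporter mRNA reflecting endogenous factor activity in human HepG2 cells, sampled 24 h post-dose. Quantification used labelled RT-PCR products separated by capillary electrophoresis; bidirectional analysis relative to DMSO.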

Measured: AC50

Chain of X-box-binding protein 1 (Homo sapiens) (P17861 whole entry, looked up): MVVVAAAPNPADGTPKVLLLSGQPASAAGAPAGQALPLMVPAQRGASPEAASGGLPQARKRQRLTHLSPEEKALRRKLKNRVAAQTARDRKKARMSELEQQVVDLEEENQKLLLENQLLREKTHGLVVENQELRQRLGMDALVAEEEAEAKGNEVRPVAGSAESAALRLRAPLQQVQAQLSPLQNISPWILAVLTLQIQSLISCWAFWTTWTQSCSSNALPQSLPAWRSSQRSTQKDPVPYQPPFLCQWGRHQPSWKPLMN
Chain of Hypoxia-inducible factor 1-alpha (Homo sapiens) (Q16665 whole entry, looked up): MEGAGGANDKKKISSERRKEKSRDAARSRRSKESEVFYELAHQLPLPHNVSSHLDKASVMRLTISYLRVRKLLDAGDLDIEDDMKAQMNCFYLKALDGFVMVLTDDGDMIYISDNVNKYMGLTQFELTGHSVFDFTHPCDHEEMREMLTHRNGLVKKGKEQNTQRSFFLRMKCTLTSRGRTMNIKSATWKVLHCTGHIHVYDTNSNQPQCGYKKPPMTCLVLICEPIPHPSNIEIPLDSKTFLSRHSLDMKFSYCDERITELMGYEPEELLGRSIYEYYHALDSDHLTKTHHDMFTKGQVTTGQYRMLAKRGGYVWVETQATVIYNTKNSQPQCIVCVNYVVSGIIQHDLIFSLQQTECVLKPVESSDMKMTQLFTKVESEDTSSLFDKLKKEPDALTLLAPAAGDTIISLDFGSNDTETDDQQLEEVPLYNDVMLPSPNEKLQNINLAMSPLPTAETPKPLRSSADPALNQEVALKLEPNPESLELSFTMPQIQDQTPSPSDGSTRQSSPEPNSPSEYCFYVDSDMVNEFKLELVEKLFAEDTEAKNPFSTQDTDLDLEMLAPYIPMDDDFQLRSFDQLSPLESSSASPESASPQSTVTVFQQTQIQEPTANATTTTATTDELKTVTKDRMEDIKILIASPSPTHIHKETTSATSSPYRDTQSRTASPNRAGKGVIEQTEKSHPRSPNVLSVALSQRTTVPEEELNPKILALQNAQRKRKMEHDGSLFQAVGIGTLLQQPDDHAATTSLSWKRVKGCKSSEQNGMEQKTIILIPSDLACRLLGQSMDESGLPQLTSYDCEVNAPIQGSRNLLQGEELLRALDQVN
Chain of CCAAT/enhancer-binding protein beta (Homo sapiens) (P17676 whole entry, looked up, the tested form may be a part): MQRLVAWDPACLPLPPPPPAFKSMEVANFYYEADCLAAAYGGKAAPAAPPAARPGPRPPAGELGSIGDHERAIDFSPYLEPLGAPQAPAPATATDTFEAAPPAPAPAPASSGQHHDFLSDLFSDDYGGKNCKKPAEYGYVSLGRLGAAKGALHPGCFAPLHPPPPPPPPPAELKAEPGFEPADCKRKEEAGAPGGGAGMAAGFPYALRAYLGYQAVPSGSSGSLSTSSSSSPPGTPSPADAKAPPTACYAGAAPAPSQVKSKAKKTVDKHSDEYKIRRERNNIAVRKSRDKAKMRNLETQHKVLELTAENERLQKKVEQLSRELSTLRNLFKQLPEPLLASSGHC
Chain of Aryl hydrocarbon receptor (Homo sapiens) (P35869 whole entry, looked up): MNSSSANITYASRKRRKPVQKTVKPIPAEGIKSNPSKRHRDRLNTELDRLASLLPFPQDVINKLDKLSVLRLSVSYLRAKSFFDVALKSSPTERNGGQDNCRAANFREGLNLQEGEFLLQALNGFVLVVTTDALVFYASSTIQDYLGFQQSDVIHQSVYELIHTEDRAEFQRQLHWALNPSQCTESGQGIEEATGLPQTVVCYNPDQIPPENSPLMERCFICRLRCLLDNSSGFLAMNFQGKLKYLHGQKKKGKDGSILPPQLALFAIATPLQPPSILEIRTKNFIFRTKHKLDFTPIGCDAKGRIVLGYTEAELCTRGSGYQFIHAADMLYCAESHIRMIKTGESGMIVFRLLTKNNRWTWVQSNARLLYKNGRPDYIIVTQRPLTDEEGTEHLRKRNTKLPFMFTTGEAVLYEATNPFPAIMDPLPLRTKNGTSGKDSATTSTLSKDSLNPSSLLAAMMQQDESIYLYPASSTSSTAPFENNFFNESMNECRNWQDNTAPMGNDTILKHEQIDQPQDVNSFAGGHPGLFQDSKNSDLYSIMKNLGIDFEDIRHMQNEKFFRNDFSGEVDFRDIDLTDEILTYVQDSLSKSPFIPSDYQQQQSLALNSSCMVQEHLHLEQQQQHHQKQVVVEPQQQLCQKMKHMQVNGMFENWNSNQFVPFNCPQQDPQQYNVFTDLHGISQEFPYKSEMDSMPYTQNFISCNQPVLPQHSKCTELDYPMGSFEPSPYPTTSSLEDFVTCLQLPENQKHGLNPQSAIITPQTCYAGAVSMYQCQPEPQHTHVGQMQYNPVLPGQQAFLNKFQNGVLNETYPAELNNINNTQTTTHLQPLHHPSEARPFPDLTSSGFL
Chain of Transcriptional activator Myb (Homo sapiens) (P10242 whole entry, looked up): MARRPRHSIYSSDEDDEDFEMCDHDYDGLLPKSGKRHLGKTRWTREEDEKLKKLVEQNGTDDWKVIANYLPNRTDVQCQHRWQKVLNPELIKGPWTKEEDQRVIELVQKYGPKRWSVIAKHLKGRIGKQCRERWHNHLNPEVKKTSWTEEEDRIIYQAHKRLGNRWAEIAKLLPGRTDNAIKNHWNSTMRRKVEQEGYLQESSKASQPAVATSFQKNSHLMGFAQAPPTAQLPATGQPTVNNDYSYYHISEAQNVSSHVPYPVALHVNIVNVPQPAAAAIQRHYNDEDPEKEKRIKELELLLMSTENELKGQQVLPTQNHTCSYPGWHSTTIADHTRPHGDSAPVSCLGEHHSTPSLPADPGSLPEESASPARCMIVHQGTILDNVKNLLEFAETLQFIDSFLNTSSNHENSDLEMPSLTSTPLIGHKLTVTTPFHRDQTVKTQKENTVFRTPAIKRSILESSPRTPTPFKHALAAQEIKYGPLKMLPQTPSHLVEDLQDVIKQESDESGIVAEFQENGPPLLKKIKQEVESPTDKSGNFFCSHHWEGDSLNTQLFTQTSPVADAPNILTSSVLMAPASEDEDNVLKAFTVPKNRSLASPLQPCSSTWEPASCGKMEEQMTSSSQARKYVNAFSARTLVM
Chain of Cellular tumor antigen p53 (Homo sapiens) (P04637 whole entry, looked up, the tested form may be a part): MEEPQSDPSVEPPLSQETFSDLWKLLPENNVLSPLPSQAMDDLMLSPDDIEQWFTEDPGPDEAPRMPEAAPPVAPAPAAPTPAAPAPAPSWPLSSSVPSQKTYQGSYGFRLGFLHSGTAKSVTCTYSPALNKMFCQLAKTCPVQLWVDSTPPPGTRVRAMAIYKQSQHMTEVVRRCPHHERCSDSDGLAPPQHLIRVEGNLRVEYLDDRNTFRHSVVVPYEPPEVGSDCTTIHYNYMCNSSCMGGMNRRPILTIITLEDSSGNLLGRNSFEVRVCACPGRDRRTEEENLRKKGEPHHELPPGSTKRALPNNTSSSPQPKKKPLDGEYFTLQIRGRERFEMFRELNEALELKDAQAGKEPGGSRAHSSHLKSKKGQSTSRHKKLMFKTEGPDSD
Chain of Heat shock factor protein 1 (Homo sapiens) (Q00613 whole entry, looked up, the tested form may be a part): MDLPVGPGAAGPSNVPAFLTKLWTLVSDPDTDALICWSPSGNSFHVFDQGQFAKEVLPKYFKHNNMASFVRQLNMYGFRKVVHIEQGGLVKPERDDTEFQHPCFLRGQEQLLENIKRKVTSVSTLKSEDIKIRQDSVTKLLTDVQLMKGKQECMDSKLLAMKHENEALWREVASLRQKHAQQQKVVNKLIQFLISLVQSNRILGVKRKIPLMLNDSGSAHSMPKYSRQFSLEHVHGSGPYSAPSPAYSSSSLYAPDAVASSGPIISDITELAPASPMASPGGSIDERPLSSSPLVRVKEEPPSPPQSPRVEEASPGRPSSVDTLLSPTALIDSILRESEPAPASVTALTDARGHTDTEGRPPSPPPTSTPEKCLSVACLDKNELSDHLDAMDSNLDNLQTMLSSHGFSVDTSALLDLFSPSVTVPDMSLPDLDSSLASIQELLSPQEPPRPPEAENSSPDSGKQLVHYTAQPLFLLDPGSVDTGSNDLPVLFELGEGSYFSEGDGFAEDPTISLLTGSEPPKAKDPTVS
Chain of Nuclear respiratory factor 1 (Homo sapiens) (Q16656 whole entry, looked up): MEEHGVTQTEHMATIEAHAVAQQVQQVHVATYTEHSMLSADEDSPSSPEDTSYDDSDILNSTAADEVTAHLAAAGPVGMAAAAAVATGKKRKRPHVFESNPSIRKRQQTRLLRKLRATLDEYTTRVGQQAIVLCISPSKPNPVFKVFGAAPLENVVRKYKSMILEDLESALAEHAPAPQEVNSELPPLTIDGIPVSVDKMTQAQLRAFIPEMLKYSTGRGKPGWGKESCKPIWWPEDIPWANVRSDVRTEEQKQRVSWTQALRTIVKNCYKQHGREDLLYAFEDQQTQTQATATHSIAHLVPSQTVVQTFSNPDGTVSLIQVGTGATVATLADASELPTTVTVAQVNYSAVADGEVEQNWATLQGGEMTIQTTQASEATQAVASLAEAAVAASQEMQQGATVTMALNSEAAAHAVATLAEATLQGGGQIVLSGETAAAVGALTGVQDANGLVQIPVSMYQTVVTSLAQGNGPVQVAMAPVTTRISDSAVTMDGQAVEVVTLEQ

C=Cc1cccc(CCl)c1
active: [7] 100 µM | [11] 38.5 µM | [15] 22.4 µM | [16] 46.2 µM
not listed: [19] | [20]
inactive: all other assays above

CN1C[C@H](C(=O)N[C@]2(C)O[C@@]3(O)[C@@H]4CCCN4C(=O)[C@H](Cc4ccccc4)N3C2=O)C=C2c3cccc4[nH]cc(c34)C[C@H]21
active: [20] 0.966 µM
not listed: [4] | [7] | [10] | [15]
inactive: all other assays above

O=[N+]([O-])O
not listed: [4] | [17] | [20]
inactive: all other assays above

O=C(O)c1cc[c]([Hg][Cl])cc1
active: [11] 7.19 µM | [14] 11.1 µM | [15] 11.1 µM | [16] 6.74 µM | [17] 7.47 µM
not listed: [4] | [10]
inactive: all other assays above

CCCCCCC1CCOC1=O (stereo not drawn)
not listed: [4] | [10]
inactive: all other assays above

CC(C)CCCCCCCOP(=O)(Oc1ccccc1)Oc1ccccc1
active: [2] 55.6 µM | [20] 1.66 µM | [15] 19.5 µM
not listed: [4] | [5] | [7] | [10]
inactive: all other assays above

CCC(C)(C)O
not listed: [7] | [15] | [17] | [19]
inactive: all other assays above

CC(C)[C@@H](C(=O)O[C@@H](C#N)c1cccc(Oc2ccccc2)c1)c1ccc(Cl)cc1
not listed: [4] | [18] | [20]
inactive: all other assays above

CC(O)CN(CC(C)O)CC(C)O (stereo not drawn)
not listed: [3] | [7] | [10] | [18] | [19] | [20]
inactive: all other assays above

CCCC=NO
not listed: [5]
inactive: all other assays above

CC(=O)/C=C/c1ccccc1
active: [5] 69.4 µM | [7] 100 µM | [9] 156 µM | [20] 31.6 µM | [15] 33 µM
not listed: [4] | [6] | [10] | [17] | [18]
inactive: all other assays above

C=CCO
not listed: [6] | [9] | [20]
inactive: all other assays above

C=COCCCl
active: [8] 48.5 µM
not listed: [5] | [10]
inactive: all other assays above

C=C(Cl)Cl
not listed: [3] | [6] | [7] | [10] | [20]
inactive: all other assays above

Cc1ccc(N(SC(F)(Cl)Cl)S(=O)(=O)N(C)C)cc1
active: [2] 15.8 µM | [5] 11.1 µM | [6] 11.1 µM | [8] 11.1 µM | [9] 16.5 µM | [20] 14.4 µM | [11] 17 µM | [14] 17.3 µM | [16] 17.7 µM | [18] 38.7 µM
inactive: [1] | [3] | [10] | [12] | [13] | [17]

O=CNC(N1CCN(C(NC=O)C(Cl)(Cl)Cl)CC1)C(Cl)(Cl)Cl (stereo not drawn)
active: [20] 15.3 µM | [17] 148 µM
not listed: [5] | [6] | [9] | [10]
inactive: all other assays above

N#CC(c1ccccc1)c1ccccc1
active: [20] 30.3 µM | [15] 77.9 µM
not listed: [3] | [7] | [18]
inactive: all other assays above
